# Data as given in PubChem BioAssay (NCATS).
# Inconclusive results are not listed. A number with no mark means an inactive call. The call rests on the fitted dose curve; in most records, active means well fitted inhibition curve with a large enough effect; inconclusive means small, poorly fitted or top-dose-only effect; inactive means no such curve, though single readings can be large or run the other way.
# Molecular target: Cytochrome P450 3A7 (Homo sapiens) (UniProt P24462)
# Test: Cytochrome P450 family 3 subfamily A member 7 (CYP3A7) small molecule antagonists: luciferase biochemical qHTS assay (AID 1963596); further: nearly all actives have a fitted effect of over 40% in size
# Settings: P450-Glo CYP3A7 enzyme luminescence, 1 h; series mostly up to 57.4 µM; activity change, negative = inhibition: at the top concentration
# Summary of the method: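 Compounds were screened in qHTS format for interference with CYP3A7 turnover of a proluciferin substrate. Reactions ran 1 h at room temperature after NADPH regeneration solution was added, then luciferin product was detected by luminescence.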
# On the % scale 0 is the no-effect control and ±100 the full control effect.
# Cytochrome P450 3A7 (Homo sapiens), sequence (P24462 whole entry, looked up): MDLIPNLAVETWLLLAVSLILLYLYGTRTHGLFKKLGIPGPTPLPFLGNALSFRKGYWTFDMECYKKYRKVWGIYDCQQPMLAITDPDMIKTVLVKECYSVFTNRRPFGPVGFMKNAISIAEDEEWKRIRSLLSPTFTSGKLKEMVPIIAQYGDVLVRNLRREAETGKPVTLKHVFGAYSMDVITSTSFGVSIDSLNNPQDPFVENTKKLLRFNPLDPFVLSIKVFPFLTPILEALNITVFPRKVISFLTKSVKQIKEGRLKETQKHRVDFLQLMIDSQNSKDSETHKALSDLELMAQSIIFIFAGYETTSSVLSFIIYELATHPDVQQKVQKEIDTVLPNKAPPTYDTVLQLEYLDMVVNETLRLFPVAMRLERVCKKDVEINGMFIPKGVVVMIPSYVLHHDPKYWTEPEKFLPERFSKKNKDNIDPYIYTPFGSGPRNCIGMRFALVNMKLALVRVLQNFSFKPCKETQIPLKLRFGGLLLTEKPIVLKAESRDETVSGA
row,Compound,"activity change, negative = inhibition"
1,N#C/C(=C/c1ccccc1Cl)c1nc2ccccc2c(=O)[nH]1,-15.4%
2,CC(=O)NC[C@H]1CN(c2ccc(N3CCN(C(=O)CO)CC3)c(F)c2)C(=O)O1,-0.16%
3,COC(=O)c1c(-c2ccc(Cl)cc2)noc1N1CCN(c2ccccc2OC)CC1,-26.8%
